High-throughput results (PubChem)
PGC1a acetyl inh = lowers PGC1a acetylation signal in U2OS cells | AlphaScreen anti-acetyl-lysine; with virally co-expressed GCN5 acetyltransferase | inhibition, % at 15.6 µM | actives 0.17% (n = 350,000) | AID 651687;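 active = every replicate shows inhibition of at least 40%; inconclusive = mean inhibition at least 40% but some replicate below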;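 note: 0% = neutral control wells and 100% = positive control wells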
PvdQ inh = blocks Pseudomonas aeruginosa PvdQ acylase activity. inhibition, % at 10 µM. purified PvdQ acylase, fluorescence plate reader. actives 0.063% (n = 340,000); in the data active = inhibition above about 30%, passing the limit was not always enough; inconclusive = no clear call, values can overlap the other calls;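 note: 0% = vehicle neutral wells and 100% = reference inhibitor wells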
miR-122 sensor = miR-122 inhibition in Huh7 cells. Huh7 miR-122 Renilla luciferase sensor, 48 h; neutral wells = 0, positive control = 100. activation (reporter increase), % at 12.5 µM. actives 0.3% (n = 340,000);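 active = mean replicate activation score at least 90 and every replicate individually at or above 90; inconclusive = only one of the two criteria met; inactive = neither criterion met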;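 note: higher luciferase means less miR-122 activity so hits act as miR-122 inhibitors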
DENV2 CPE = DENV2-induced cell death inhibition; DENV2-infected cells, cytopathic effect rescue, plate reader; CPE inhibition, % at 9.99 µM; AID 651640; actives 1.7% (n = 350,000); in the data active = CPE inhibition above about 20%, passing the limit was not always enough; inconclusive = no clear call, values can overlap the other calls; tested in BHK-21 cells;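 note: 0% = median of neutral control wells and 100% = median of positive control wells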
C2C12 statin = protects C2C12 myotubes from simvastatin toxicity; rescue of ATP level, % at 7.49 µM; actives 0.78% (n = 330,000); ATP luminescence, 48 h; scaled: DMSO 0, geranylgeraniol control 100;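 active = mean ATP rescue above about 67%, or every replicate alone reaching that limit, limit read from the data, passing the limit was not always enough; inconclusive = no clear call, values can overlap the other calls; inactive = mean under the limit and some replicate under it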;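 note: myotubes were challenged with 10 µM simvastatin during compound exposure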
* marks the source's active call; other numbers are inactive results; ? = inconclusive; . = no result given; [ ] = another dose, or the depositor's remark. Sampled rows, rich in hits. Any-hit rate of the full collection: about 2.2%.

SMILES	PGC1a acetyl inh	PvdQ inh	miR-122 sensor	DENV2 CPE	C2C12 statin
COCC(=O)N1CC(=O)N2[C@H](CO)[C@@H](c3ccc(C#CC(C)C)cc3)[C@@H]2C1	13	.	.	-11	.
Cc1ccc(S(=O)(=O)N(C)C[C@H]2OCCCC[C@@H](C)Oc3ccc(NC(=O)NC(C)C)cc3C(=O)N([C@H](C)CO)C[C@@H]2C)cc1	5	.	11[16.7 µM]	72*	.
CCc1nnc(NC(=O)CSc2ncc(-c3ccccc3)[nH]2)s1	1	-6	.	3	13
O=C(Nc1ccccc1F)N1CC(=O)N2[C@@H](CO)[C@H](c3ccc(C#Cc4ccc(F)cc4)cc3)[C@@H]2C1	13	.	.	-2	.
C[C@H](CO)N1C[C@H](C)[C@H](CN(C)C(=O)Nc2ccccc2F)Oc2ncc(C#CCN(C)C)cc2C1=O	3	.	.	72*	.
COc1cccc(NC(=O)N[C@H]2C=C[C@@H](CC(=O)N3CCCCC3)O[C@@H]2CO)c1	-3	.	.	?	-5
O=[N+]([O-])c1cccc(C=Nc2cc3c(cc2Br)OCCO3)c1	.	11	.	44*	.
COc1ccccc1NC(=O)N1CCCCN2[C@@H](CO)[C@@H](c3ccc(C#CC4CCCC4)cc3)[C@@H]2C1	-31	.	-30[16.7 µM]	2	-73
N#Cc1ccc(-c2ccc3c(c2)[C@@H]2[C@@H](CCN2S(=O)(=O)c2cccc(F)c2)[C@H](CO)N3)cc1	-19	.	-5[16.7 µM]	34*	-19
C[C@H](CO)N1C[C@H](C)[C@@H](CN(C)Cc2ccncc2)Oc2ccc(NC(=O)CCCN(C)C)cc2CC1=O	5	.	0[16.7 µM]	9	-2
C[C@H]1CN([C@@H](C)CO)C(=O)Cc2cc(NC(=O)C3CCCCC3)ccc2O[C@@H]1CN(C)Cc1ccncc1	11	.	-3[16.7 µM]	17	-13
CO[C@H]1CN(C)C(=O)c2ccc(NS(C)(=O)=O)cc2OC[C@H](C)N(CC2CCCCC2)C[C@H]1C	-5	.	.	-3	3
Cc1cccc(C)c1C(O)c1ncc(-c2ccccc2F)[nH]1 (stereo not given)	.	.	11	13	-1
COc1ccc(CN2[C@H](CO)[C@H]3c4ccccc4NC[C@H]32)cc1	11	.	0[16.7 µM]	10	157*
COCCCN(Cc1ccco1)C(=O)Cn1ncc2c([nH]c3ccccc32)c1=O	-11	-1	-6	25*	-10
CN(C)C(=O)c1cccc(-c2ccc3c(c2)[C@H]2[C@H](CCN2C(=O)C2CCOCC2)[C@@H](CO)N3)c1	4	.	-5[16.7 µM]	-3	-7
CO[C@@H]1CN(C)C(=O)c2ccc(NC(C)=O)cc2OC[C@@H](C)N(Cc2ccccn2)C[C@@H]1C	5	.	14[16.7 µM]	-2	7
Cc1noc(C)c1S(=O)(=O)Nc1ccc2c(c1)C(=O)N([C@H](C)CO)C[C@H](C)[C@H](CN(C)C(=O)CCC(F)(F)F)OCCCC[C@@H](C)O2	0	.	5[16.7 µM]	72*	.
O=C(O)CCCCCN1C(=O)/C(=C\c2cn(-c3ccccc3)nc2-c2cccs2)SC1=S	-5	-10	-11	60*	41
Cc1ccc(S(=O)(=O)N2CC[C@@H]3[C@@H](CO)Nc4ccc(-c5ccccc5F)cc4[C@@H]32)cc1	-6	.	154*[16.7 µM]	2	5
COc1ccc(NC(=O)N(C)C[C@H]2Oc3ncc(C#C[C@@H](C)O)cc3C(=O)N([C@@H](C)CO)C[C@@H]2C)cc1	1	.	-3[16.7 µM]	6	-6
Cc1ccc(S(=O)(=O)Nc2ccc3c(c2)C(=O)N([C@H](C)CO)C[C@H](C)[C@H](CN(C)S(=O)(=O)c2ccc(Cl)cc2)OCCCC[C@@H](C)O3)cc1	-3	.	-12[16.7 µM]	66*	.
C/C=C/c1cnc2c(c1)C(=O)N([C@H](C)CO)C[C@@H](C)[C@@H](CN(C)Cc1ccc3c(c1)OCO3)O2	8	.	.	.	3
Cc1nc(NC(=S)NC(=O)c2cncc(Br)c2)ccc1Br	15	-16	-2	-7	102*
CN(CCC1CCCCO1)C(=O)CCc1nnc(Cc2c[nH]c3ccccc23)o1 (stereo not given)	-4	-16	3	-1	-10
SMILES	PGC1a acetyl inh	PvdQ inh	miR-122 sensor	DENV2 CPE	C2C12 statin
CCCC(=O)Nc1ccc2c(c1)OC[C@H](C)N(C(=O)c1ccccn1)C[C@@H](C)[C@@H](OC)CN(C)C2=O	-8	.	.	3	-13
CO[C@H]1CN(C)C(=O)c2ccc(NC(=O)c3ccc(F)cc3)cc2OC[C@H](C)N(C(C)=O)C[C@@H]1C	-5	.	.	-3	-6
Cc1ccc(-n2c(-c3ccccc3)c[nH]c2=S)cc1	.	-12	.	.	.
O=C(COC(=O)c1ccc(NC(=O)C2CC=CCC2C(=O)O)cc1)c1ccccc1 (stereo not given)	4	-16	-1	68*	7
Cc1ccc(-c2ccc3c(c2)O[C@H](CN(C)C(=O)Nc2ccc(F)cc2)[C@@H](C)CN([C@@H](C)CO)S3(=O)=O)cc1	-2	.	18[16.7 µM]	14	-39
COc1cccc(NC(=O)Cc2cn(C)c3ccccc23)c1	-8	2	8	.	9
C[C@@H]1CN([C@H](C)CO)C(=O)c2cc(N(C)C)ccc2O[C@@H](C)CCCCO[C@H]1CN(C)S(=O)(=O)c1cn(C)cn1	-1	.	5[16.7 µM]	3	10
Nc1[nH]c(C(=O)c2ccc(Br)cc2)c(-c2ccc(Br)cc2)c1C(=O)NCCc1c[nH]c2ccccc12	.	.	.	3	.
COc1ccc(CN(C)C[C@H]2Oc3ccc(NS(=O)(=O)c4c(C)noc4C)cc3CC(=O)N([C@H](C)CO)C[C@@H]2C)cc1	-5	.	-4[16.7 µM]	-4	52
COc1ccc(CC(=O)NCC2CCCN(Cc3ccc(OC(F)(F)F)cc3)C2)cc1 (stereo not given)	-25	-17	-13	20*	3
Cc1cccc(C)c1NC(=O)C(C)n1c(-c2ccc(=O)[nH]c2)nc2ccccc21 (stereo not given)	.	.	.	21*	.
COc1ccc(CN(C)C[C@H]2Oc3ccc(NC(=O)Cc4cn(C)c5ccccc45)cc3CC(=O)N([C@H](C)CO)C[C@H]2C)cc1	0	.	-7[16.7 µM]	2	58
Nc1cccc(Oc2c(F)c(F)c(Oc3cccc(N)c3)c(F)c2F)c1	3	-12	-10	9	.
Cn1c(N)c(C(=O)N2CCN(c3ccccc3)CC2)c(=O)n(C)c1=O	-6	.	-3	37*	4
CCOC(=O)N(O)c1ccc(C=Cc2ccccc2)cc1	49*	-18	-7	-4	.
CN(C)C(CNC(=O)c1cccs1)c1ccco1 (stereo not given)	1	8	-2	35*	-4
OC[C@@H]1[C@H](c2ccccc2)C2(CN(Cc3cccnc3)C2)N1Cc1ccncc1	-1	.	.	20*	.
CN1CCN(CCOc2ccc(-c3ccccc3)cc2)CC1	.	-11	2	49*	-8
COC(=O)C(CC(C)C)Oc1ccc2c(C)cc(=O)oc2c1 (stereo not given)	.	-9	152*	.	.
COc1ccc2oc(C(=O)OC(C)C(=O)N3CCC(C)CC3)c(C)c2c1 (stereo not given)	-4	2	-6	34*	10
CCOc1ccc(N(CC(=O)NC2CCCC2)S(=O)(=O)c2c(C)[nH]c(=O)[nH]c2=O)cc1	-3	-13	-4	54*	2
